Experimental data taken from PubChem BioAssay (Tox21).
Inconclusive results are not listed. Activity calls are given as the source filed them. Calls follow the shape of the dose curve; as a rule, active = well fitted activation curve with a large enough effect in the signal ratio in the repeat runs (not every such curve was filed as active); inconclusive = weak or mixed curves; inactive = flat fitted curve, though single readings scatter; the % refers to the signal ratio.
% is scaled to controls: 0 for no effect and ±100 for the full control effect.

Assay: qHTS assay to identify small molecule agonists of the TGF-beta/Smad signaling pathway (AID 1346859)
Conditions: SBE-bla HEK293T, TGF-beta/Smad beta-lactamase reporter, 5 h; series mostly up to 76.8 µM; activation: at the top concentration
From the text: U.S. Tox21 Program National Center for Advancing Translational Sciences [NCATS] NIH Chemical Genomics Center [NCGC] U.S. Environmental Protection Agency [EPA] National Institutes of Environmental Health Sciences [NIEHS] National Toxicology Program [NTP] U.S. Food and Drug Administration [FDA] Tox21 Assay Overview: Transforming growth factor beta (TGF-beta) superfamily consists of a large number of structurally related dimeric proteins that act as hormones or local mediators in regulating a wide range of biological functions. This superfamily includes TGF-betas themselves, the bone morphogenetic proteins (BMPs) and the activins. These ligands induce oligomerization of serine/threonine receptor kinases and phosphorylate the cytoplasmic signaling molecules of Smad protein family. CellSensor SBE-bla HEK 293T cell line (Life Technologies, Carlsbad, CA), responsive to TGF-beta was used to screen Tox21 10K compound library for identification of agonists/antagonists of the Smad signaling pathway. This cell line contains a beta-lactamase reporter gene under control of the Smad binding element (SBE) stably integrated into HEK 293T cells.
Tox21 Assay Protocol Summary: SBE-bla HEK 293T cells were dispensed at 4,000/well in 6 uL of assay medium into black wall/clear-bottom 1536-well plates using a Multidrop Combi (ThermoFisher Scientific, Waltham, MA) dispenser. After the assay plates were incubated at 37 C and 5% CO2 for an overnight, 23 nL of compounds dissolved in DMSO, positive controls or DMSO only was transferred to the assay plate by a Pintool station (Kalypsys, San Diego, CA). The assay plates were incubated at 37 C and 5% CO2 for 5 hr. One uL of LiveBLAzer B/G FRET substrate (Life Technologies) was added using a Flying Reagent Dispenser (Aurora Discovery, San Diego, CA) and the plates were incubated at room temperature for 2 hr. Fluorescence intensity (405 nm excitation, 460 nm and 530 nm emissions) was measured using an Envision plate reader (PerkinElmer, Shelton, CT).
In the case of `CC1COc2ccccc2N1` (stereo not given), the “activation” value is reported as -0.523% (inactive). In the case of `OC[C@H](Cc1cccc(O)c1)[C@H](CO)Cc1cccc(O)c1`, the “activation” value is reported as -1.14% (inactive). With `Cc1cccc(C)c1NC(=O)c1ccccc1C(=O)O` the “activation” value was 1.74% [at 35.3 µM] (inactive). With `Nc1ncnc(Nc2ccccc2)n1` the “activation” value was 1.7% [at 35.3 µM] (inactive). With `O=C(OCC1(COC(=O)c2cccnc2)CCCC(COC(=O)c2cccnc2)(COC(=O)c2cccnc2)C1O)c1cccnc1` the “activation” value was -3.04% [at 35.3 µM] (inactive). For `N[C@@H](CCC(=O)Nc1ccc([N+](=O)[O-])cc1)C(=O)O`, the “activation” value was 0.0367% (inactive). For `COCCc1ccc(OCC2CO2)cc1` (stereo not given), the “activation” value was -0.701% [at 35.3 µM] (inactive). For `COc1cc2c(cc1OC)[C@@H]1CC(=O)[C@@H](CC(C)C)CN1CC2`, the “activation” value was 4.48% [at 35.3 µM] (inactive). For `Brc1ccc(-c2ccccc2)cc1`, the “activation” value was 1.89% (inactive). For `Oc1cn2c(n1)Nc1ccc(Cl)c(Cl)c1C2`, the activation was -0.288% [at 15.8 µM] (inactive). With `O=S(=O)(O)CCN1CCN(CCO)CC1` the “activation” value was 2.69% (inactive). In the case of `Cc1ccc2c(c1)OCC(=O)CO2`, the “activation” value is reported as -0.229% (inactive). For `CCOCCOC(=O)/C=C/c1ccc(OC)cc1`, the “activation” value was 2.87% [at 35.3 µM] (inactive). With `Cc1cccc(C)c1OCC(C)N` (stereo not given) the “activation” value was 0.12% [at 35.3 µM] (inactive). With `Oc1ccccc1-c1nnco1` the “activation” value was -0.956% [at 35.3 µM] (inactive). In the case of `CCC(C)(CCC(C)C)C(=O)O` (stereo not given), the “activation” value is reported as 0.0445% (inactive). With `CC(C)(C)OC(=O)c1ccc(O)cc1` the “activation” value was 1.07% (inactive). In the case of `CO[C@@H]1[C@@H](OC(N)=O)[C@@H](O)[C@H](Oc2ccc3c(O)c(NC(=O)c4ccc(O)c(CC=C(C)C)c4)c(=O)oc3c2C)OC1(C)C`, the “activation” value is reported as -6.33% [at 35.3 µM] (inactive). With `CN(C)c1ccc(C=O)cc1` the “activation” value was 1.91% (inactive). For `ClCCCl`, the “activation” value was -3.88% (inactive). In the case of `c1ccc2nccnc2c1`, the “activation” value is reported as -0.14% (inactive). In the case of `Cc1ccccc1N=O`, the “activation” value is reported as 1.2% (inactive). For `Nc1ccc2cc(S(=O)(=O)O)cc(O)c2c1`, the “activation” value was 1.57% (inactive). In the case of `C[Si](C)(C)C`, the “activation” value is reported as -1.73% (inactive). For `COc1ccc(Br)c(C)c1`, the “activation” value was 0.926% (inactive). With `CC(=O)Nc1ccc(S(=O)(=O)Cl)cc1` the “activation” value was 1.76% (inactive). For `O=C1c2ccccc2C(=O)C1c1ccccc1`, the “activation” value was 0.748% [at 35.3 µM] (inactive). For `O=C1c2ccccc2C(=O)c2cc(S(=O)(=O)O)ccc21`, the “activation” value was -2% (inactive). With `CNC(=O)[C@H]1O[C@@H](n2cnc3c(NCc4cc(Cl)ccc4OCc4cc(C)no4)ncnc32)[C@H](O)[C@@H]1N` the “activation” value was 0.847% (inactive). With `CC(C)NCC(O)COc1cccc2[nH]ccc12` (stereo not given) the “activation” value was -0.864% [at 35.3 µM] (inactive). In the case of `CCCCCCOc1ccccc1C(N)=O`, the “activation” value is reported as -1.08% [at 35.3 µM] (inactive). For `CC/C=C\CC1=C(C)CCC1=O`, the “activation” value was -1.82% (inactive). In the case of `CC(CO)c1ccccc1` (stereo not given), the “activation” value is reported as 3.29% (inactive). For `Nc1ccc(S(=O)(=O)Nc2ccc(Cl)nn2)cc1`, the “activation” value was -0.343% [at 35.3 µM] (inactive). In the case of `CCN(CC)CC(=O)Nc1c(C)cccc1C`, the “activation” value is reported as -3.84% [at 35.3 µM] (inactive). With `CCC(C=O)CC` the “activation” value was 7.01% (inactive). For `Cc1c(I)c(=O)n(-c2ccccc2)n1C`, the “activation” value was 1.04% [at 35.3 µM] (inactive). For `CC1=CCC(C(C)C)=CC1`, the “activation” value was 0.228% (inactive). With `COP(=O)(OC)OC(c1ccc(Cl)cc1)P(=O)(OC)OC` (stereo not given) the “activation” value was 2.02% [at 35.3 µM] (inactive). In the case of `CCCCCCCCCCCCCC`, the “activation” value is reported as 1.44% (inactive).
